{"source": "PubChem BioAssay (NCI)", "note": "Compounds without any hit were thinned out: in the full panel of roughly 83,000, 20% have a hit.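 Each cell line was grown in a 96-well plate and treated with one concentration of compound for 48 hours. Values below 10 were considered active.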 A number with no mark means an inactive call. Calls of active or inactive are those of the source.", "data": [{"tested_on": "MCF7 breast", "assay": "NCI-60 one-dose screen, 48 h (100 = growth as untreated, 0 = no growth, -100 = all killed)", "settings": "10 µM unless noted", "values": [{"compound": "CC(=O)Nc1ccc(O)c(C)c1", "growth": "99.9%"}, {"compound": "O=C(c1cccc(C(=O)c2ccc3c4c(cccc24)C(=O)N(c2ccccc2)C3=O)c1)c1ccc2c3c(cccc13)C(=O)N(c1ccccc1)C2=O", "growth": "86.8%"}, {"compound": "Cc1ccc(S(=O)(=O)Oc2ccc3sc4c(CO)ccc(NCCN(C)C)c4c(=O)c3c2)cc1", "growth": "-76.1% [100 µM] (active)"}, {"compound": "O=C1NC(=O)/C(=C\\c2ccncc2)N1", "growth": "94.9%"}, {"compound": "O=C(c1ccccc1O)N1CCCC1", "growth": "90.6%"}, {"compound": "C1Cc2onc(-c3noc4c3CCC4)c2C1", "growth": "99.2%"}, {"compound": "O=S(=O)(O)c1ccc(O)c(C2CCCCC2)c1", "growth": "91.8%"}, {"compound": "CNc1ccccc1C(=O)N/N=C/C=C/c1ccccc1", "growth": "12.2%"}, {"compound": "O=C(O)CC1=CCCCC1", "growth": "96.7%"}, {"compound": "CC(C)c1ccc(C(=O)OCCCl)cc1", "growth": "92.6%"}, {"compound": "CCCCCCCCNC(=O)C(C)C", "growth": "92%"}, {"compound": "Cc1ccc(C)c2c1CCC2=O", "growth": "94.7%"}, {"compound": "CC1(C)CCC(C)(C)NC(=S)N1", "growth": "103%"}, {"compound": "COc1ccc(/C=N/NC(=O)COCC(=O)N/N=C/c2ccc(OC)cc2)cc1", "growth": "95.9%"}, {"compound": "Cc1ccccc1NC(=O)Oc1ccc(Cl)cc1C(=O)c1ccccc1", "growth": "105%"}, {"compound": "CC(=O)c1cccs1", "growth": "94.6%"}, {"compound": "CSc1cnc2ccccc2n1", "growth": "98.9%"}, {"compound": "CCCC(OC(C)=O)c1ccc2c(c1)OCO2", "note": "(centres undefined)", "growth": "95.8%"}, {"compound": "CC(C)N(C(=O)c1ccccc1)C(C)C", "growth": "97.8%"}, {"compound": "O=C(O)c1ccc(OCc2ccccc2)cc1", "growth": "96.5%"}, {"compound": "COc1cc(C(=O)O)c(O)c(C(C)(C)C)c1", "growth": "97.4%"}, {"compound": "CC1(C)OC2C(CO)OC(n3ccc(=O)[nH]c3=O)C2O1", "note": "(centres undefined)", "growth": "97.7%"}, {"compound": "Cc1cccnc1NC1OC(=O)c2ccccc21", "note": "(centres undefined)", "growth": "102%"}, {"compound": "NS(=O)(=O)c1cc(=O)[nH]c(=O)[nH]1", "growth": "101%"}, {"compound": "CCC1CCC(C)NC1", "note": "(centres undefined)", "growth": "95%"}, {"compound": "Cc1ccc2[nH]c3ccccc3c2c1", "growth": "104%"}, {"compound": "C=C1C(=O)C2CCN1CC2", "growth": "94.3%"}, {"compound": "C=CCNC(=S)N/C=C(/C(=O)c1ccccc1)c1ccccc1", "growth": "97.6%"}, {"compound": "CCc1ccccc1C(=O)N(CC)CC", "growth": "91%"}, {"compound": "CN(C)CCOC(=O)Nc1ccc(Cc2ccc(NC(=O)OCCN(C)C)cc2)cc1", "growth": "44.9% [100 µM]"}, {"compound": "CC(C)NC(=O)OCc1c(COC(=O)NC(C)C)c(-c2ccc(Cl)cc2)n2c1CCC2", "growth": "41.2%"}, {"compound": "Nc1ccc2c(c1)Cc1cc(N)c(N)cc1-2", "growth": "73.3%"}, {"compound": "CCOC(=O)C(=O)CC(=O)c1ccccc1", "growth": "96.7%"}, {"compound": "CCNc1ncnc2[nH]ncc12", "growth": "93.3%"}, {"compound": "COc1nc(Nc2cccc(C(F)(F)F)c2)nc(OC)n1", "growth": "97.9%"}, {"compound": "CC(=O)c1cccc(O)c1", "growth": "94.3%"}, {"compound": "CC(C)c1ccccc1NC(=O)N1CCC(C(C)C)CC1", "growth": "97.5%"}]}, {"tested_on": "HCT-116 colon", "assay": "NCI-60 one-dose screen, 48 h (100 = growth as untreated, 0 = no growth, -100 = all killed)", "settings": "10 µM unless noted", "values": [{"compound": "CC(=O)Nc1ccc(O)c(C)c1", "growth": "99.1%"}, {"compound": "O=C(c1cccc(C(=O)c2ccc3c4c(cccc24)C(=O)N(c2ccccc2)C3=O)c1)c1ccc2c3c(cccc13)C(=O)N(c1ccccc1)C2=O", "growth": "93.9%"}, {"compound": "Cc1ccc(S(=O)(=O)Oc2ccc3sc4c(CO)ccc(NCCN(C)C)c4c(=O)c3c2)cc1", "growth": "-75.9% [100 µM] (active)"}, {"compound": "O=C1NC(=O)/C(=C\\c2ccncc2)N1", "growth": "89.6%"}, {"compound": "O=C(c1ccccc1O)N1CCCC1", "growth": "88.5%"}, {"compound": "C1Cc2onc(-c3noc4c3CCC4)c2C1", "growth": "108%"}, {"compound": "O=S(=O)(O)c1ccc(O)c(C2CCCCC2)c1", "growth": "92.7%"}, {"compound": "CNc1ccccc1C(=O)N/N=C/C=C/c1ccccc1", "growth": "21.6%"}, {"compound": "O=C(O)CC1=CCCCC1", "growth": "104%"}, {"compound": "CC(C)c1ccc(C(=O)OCCCl)cc1", "growth": "82.4%"}, {"compound": "CCCCCCCCNC(=O)C(C)C", "growth": "92.7%"}, {"compound": "Cc1ccc(C)c2c1CCC2=O", "growth": "93.1%"}, {"compound": "CC1(C)CCC(C)(C)NC(=S)N1", "growth": "98.9%"}, {"compound": "COc1ccc(/C=N/NC(=O)COCC(=O)N/N=C/c2ccc(OC)cc2)cc1", "growth": "111%"}, {"compound": "Cc1ccccc1NC(=O)Oc1ccc(Cl)cc1C(=O)c1ccccc1", "growth": "90.2%"}, {"compound": "CC(=O)c1cccs1", "growth": "97.4%"}, {"compound": "CSc1cnc2ccccc2n1", "growth": "99.2%"}, {"compound": "CCCC(OC(C)=O)c1ccc2c(c1)OCO2", "note": "(centres undefined)", "growth": "108%"}, {"compound": "CC(C)N(C(=O)c1ccccc1)C(C)C", "growth": "104%"}, {"compound": "O=C(O)c1ccc(OCc2ccccc2)cc1", "growth": "93%"}, {"compound": "COc1cc(C(=O)O)c(O)c(C(C)(C)C)c1", "growth": "101%"}, {"compound": "CC1(C)OC2C(CO)OC(n3ccc(=O)[nH]c3=O)C2O1", "note": "(centres undefined)", "growth": "98.2%"}, {"compound": "Cc1cccnc1NC1OC(=O)c2ccccc21", "note": "(centres undefined)", "growth": "90.8%"}, {"compound": "NS(=O)(=O)c1cc(=O)[nH]c(=O)[nH]1", "growth": "105%"}, {"compound": "CCC1CCC(C)NC1", "note": "(centres undefined)", "growth": "98.8%"}, {"compound": "Cc1ccc2[nH]c3ccccc3c2c1", "growth": "98.3%"}, {"compound": "C=C1C(=O)C2CCN1CC2", "growth": "56.4%"}, {"compound": "C=CCNC(=S)N/C=C(/C(=O)c1ccccc1)c1ccccc1", "growth": "115%"}, {"compound": "CCc1ccccc1C(=O)N(CC)CC", "growth": "92.9%"}, {"compound": "CN(C)CCOC(=O)Nc1ccc(Cc2ccc(NC(=O)OCCN(C)C)cc2)cc1", "growth": "36.5% [100 µM]"}, {"compound": "CC(C)NC(=O)OCc1c(COC(=O)NC(C)C)c(-c2ccc(Cl)cc2)n2c1CCC2", "growth": "49.9%"}, {"compound": "Nc1ccc2c(c1)Cc1cc(N)c(N)cc1-2", "growth": "95.8%"}, {"compound": "CCOC(=O)C(=O)CC(=O)c1ccccc1", "growth": "97.9%"}, {"compound": "CCNc1ncnc2[nH]ncc12", "growth": "105%"}, {"compound": "COc1nc(Nc2cccc(C(F)(F)F)c2)nc(OC)n1", "growth": "97%"}, {"compound": "CC(=O)c1cccc(O)c1", "growth": "99.9%"}, {"compound": "CC(C)c1ccccc1NC(=O)N1CCC(C(C)C)CC1", "growth": "108%"}]}]}
